Results as given in ChEMBL document CHEMBL4513216, “Probing the Open Global Health Chemical Diversity Library for Multistage-Active Starting Points for Next-Generation Antimalarials” (ACS Infect Dis, 2020).
Among all 69,000 compounds or so, about 8,600 (12%) showed an effect of 50% or more. Shown is part of a subset that was picked to be rich in strong results.

tested on: Plasmodium berghei; assay: Screen against P. berghei liver stage (PbLuc), transformed with Luciferase, at 10uM; format: functional, HepG2; conditions: tested at 10 uM

Row | Compound | INHIBITION [%]
1 | Cc1cc(NC(=O)CN2CCCC2Cn2nc(C)nc2C)n(C)n1 (stereo unspecified) | 38.8
2 | O=C1OC2(CCN(C(=O)C3NCCc4[nH]cnc43)CC2)c2ccccc21 (stereo unspecified) | 23.5
3 | Cc1ccc(CC(=O)N2CCCC(n3nc(C)cc3C)C2)cn1 (stereo unspecified) | 5.03
4 | Cc1nn(C)c(Cl)c1C1CCCN1C(=O)c1cnccn1 (stereo unspecified) | 25.1
5 | CN(C)C(=O)c1n[nH]c2c1CN(Cc1nccs1)CC2 | 88
6 | CCn1ncnc1CN1CCC(CNC(=O)c2cccnc2O)C1 (stereo unspecified) | -11.3
7 | CC(Nc1nc2c(cnn2C)c(=O)[nH]1)c1ccccn1 (stereo unspecified) | 30.9
8 | O=C(CCC1CCCO1)NCc1ccccc1Cn1cncn1 (stereo unspecified) | 34.7
9 | CNC(=O)CS(=O)(=O)Cc1cc(Cl)c2c(c1)OCCO2 | 21.5
10 | OCCOc1ccc(NCc2cccc3cccnc23)cn1 | -37.7
11 | O=C(c1ccncc1)N1CCCn2nnc(COCCO)c2C1 | 29.8
12 | CN(C)c1ncccc1CNS(=O)(=O)c1ccc(F)c(F)c1 | 11.2
13 | O=C(NCc1ccon1)Nc1cc(F)ccc1N1CCCCC1 | 28.8
14 | Cc1ccc(C(=O)N(C)Cc2ccc(Br)s2)c(=O)[nH]1 | 37.4
15 | Cc1nc(CN2CCCC(Cn3cncn3)C2)nc2ccccc12 (stereo unspecified) | 29.95
16 | Cc1nccc(-c2cccc(NCC(=O)N3CCCC(C)C3)c2)n1 (stereo unspecified) | 53.9
17 | Cn1cc(C[C@H]2[C@H](O)CCN2Cc2ccncc2)cn1 | 46.2
18 | CN(Cc1ccncc1)C(=O)NCc1nnc2n1CCCCC2 | -4.94
19 | O=C1NC(C(=O)NCc2cccnc2Oc2ccccc2F)CO1 (stereo unspecified) | -12.1
20 | N#Cc1ccc(N2CCC3(CCC(=O)N3CCN3CCCC3)CC2)nc1 | 68.4
21 | CCc1nc(CN(C)C2CCN(CCC(=O)N3CCCCC3)C2)no1 (stereo unspecified) | 36.1
22 | CN(C)C(=O)COC1COC2(CCN(CC3CC3)CC2)C1 (stereo unspecified) | 37.6

Row | Compound | INHIBITION [%]
23 | Cc1cc(CN2CCCC(Cn3cncn3)C2)no1 (stereo unspecified) | 3.73
24 | CCn1ccnc1CN1CCCN(C(=O)c2scnc2C)CC1 | 13.64
25 | Cc1cnn(-c2cccc(N3CCN(c4cc(C)nc(C)n4)CC3)n2)c1 | 85.5
26 | CCOC(=O)C1CC2(CCCC2)N2CCC(=O)N12 (stereo unspecified) | 0.284
27 | CC(C)c1cc(N2CCC(C(C)N3CCCC3)CC2)n2nccc2n1 (stereo unspecified) | 73
28 | O=c1c2ccccc2nc2n1C(CSc1cccc(C(F)(F)F)c1)CN2 (stereo unspecified) | 37.8
29 | CNc1ncc(C(=O)N2CCC3(CC2)Nc2ccccc2NC3=O)cn1 | 27.6
30 | Cc1cccc(CN2CCO[C@H]3[C@@H](OCc4ccncc4)CC[C@@H]32)n1 | 85.6
31 | Cc1cccc(CN2C[C@@H]3COC[C@]3(CNC(=O)C3CCC3)C2)c1 | 65.7
32 | COc1ccc(-c2nccc(C3CCCN3C)n2)cc1 (stereo unspecified) | 16.5
33 | CCC(=O)N1CCC2(CC1)COCCN2Cc1ccc(F)cc1 | 66
34 | Cc1ccccc1CS(=O)(=O)CC(=O)NCc1ccccc1F | -15.8
35 | Cc1cc(CNc2ccccc2Cl)no1 | -38.9
36 | O=C(CCN1CCCCC1)Nc1c2c(cc3c1CCC3)CCC2 | 18.8
37 | Cc1cc(CN(C)C(=O)CC(C)C)no1 | -7.93
38 | CC(C)(C)OC(=O)N1CCCN(Cc2ccon2)c2ccccc21 | 83.6
39 | CC(CCc1ccccc1)NC(=O)CNCCCN(C)C (stereo unspecified) | 52.5
40 | CC(C)NC(=O)C1CN(C(=O)Nc2ccccc2)CC12CCOCC2 (stereo unspecified) | 17.6
41 | CCn1ncc2c1C(COC)CN(Cc1ccc(F)cc1)C2 (stereo unspecified) | -2.35
42 | O=C(Nc1cccc(CNCc2ccccn2)c1)C1CCCC1 | -0.65
43 | O=C(CCn1nc(C(F)(F)F)c(Br)c1C1CC1)NN1CCOCC1 | -25.5
44 | Cc1n[nH]cc1CNC1CCN(c2cccc(C(F)(F)F)c2)CC1 | 78.6

Row | Compound | INHIBITION [%]
45 | CN1C(=O)CC2(CCN(S(=O)(=O)N(C)C)CC2)c2ccccc21 | 27.5
46 | O=S1(=O)CCC(S(=O)(=O)c2cccc(S(=O)(=O)N3CCCC3)c2)C1 (stereo unspecified) | 36.3
47 | COCc1cncc2c1CCN(Cc1cnn(C)c1)C2 | -26.2
48 | CCOCCCNC(=O)NC(C)c1ccc(-n2cncn2)cc1 (stereo unspecified) | -31.4
49 | CN(Cc1ccsc1)C(=O)Nc1ccc(S(C)(=O)=O)cc1 | 31.8
50 | Cc1ccc(NCc2cnc3n2CCN(c2ncccn2)CC3)nn1 | 35.2
51 | CN1CCN(Cc2cccnc2)C2(CCN(Cc3ccoc3)C2)C1=O (stereo unspecified) | -24.9
52 | Cc1nc(CN2CCOCC3(CCN(c4ncccn4)CC3)C2)cs1 | 27.6
53 | CC(C)OCCCNC(=O)CN1CCN(c2nccs2)C(C)C1 (stereo unspecified) | -27.5
54 | CNC(=O)NC1CC2(CCNCC2)c2ccc(C)cc21 (stereo unspecified) | 63
55 | Cc1ccc2c(c1)C1(CCNCC1)CC2OCC1CC1 (stereo unspecified) | -26.5
56 | CC(C)c1noc(CN2CCCN(Cc3cccs3)CC2)n1 | 11.6
57 | Cc1csc(NC(=O)CN(C)CCOc2cccc(F)c2)n1 | 1.05
58 | CN(C)CCOc1cccc(CN2CCCC3(C2)CN(C)C(=O)O3)c1 (stereo unspecified) | 20.9
59 | CCN(CC)CCCNC(=O)C(C)n1cc(Br)cn1 (stereo unspecified) | -1.33
60 | COc1ccc(CN2CC(=O)N(c3ccc(C)cc3)CC2C)cc1O (stereo unspecified) | 43.2
61 | C1CCC(NCCN2CCOCC2)C1 | 5.41
62 | Cc1ncccc1NS(=O)(=O)Cc1cccc(F)c1 | 3.19
63 | Cc1nnc(C2Cc3ccccc3CN2Cc2nc(C3CC3)no2)o1 (stereo unspecified) | 23.7
64 | Cc1cc(NC(=O)C(C)Nc2cccc(COCc3ccco3)c2)on1 (stereo unspecified) | 39.5
65 | CC(=O)N1CCC(C(=O)NC(C)c2cccc(OC(F)F)c2)CC1 (stereo unspecified) | 58.3
66 | Cc1ccccc1-n1cc(-c2ccnc(N3CCCC(CN)C3)n2)cn1 (stereo unspecified) | -29.6
